Drawing on PubChem BioAssay (NCI), this text covers growth for 40 compounds.

About 83,000 compounds went through this panel and 20% of them were active in at least one assay; those are over-represented in the sample as a whole.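 Note: values are percent growth. 100 is the growth of untreated cells, values between 100 and 0 indicate rising inhibition; between -100 and 0 indicates cell death.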 Values without a mark were called inactive. Active and inactive are the calls of the source. Rule for the calls: active = growth percent below 10; inactive = the rest.

This test concerns HL-60(TB) leukemia. The experiment in a line: NCI-60 one-dose screen, 48 h (100 = growth as untreated, 0 = no growth, -100 = all killed). The settings on record: 10 µM unless noted.
Turning to `Nc1c(Cl)cc(/C=C2\C=Cc3ccccc32)cc1Cl`, the growth is 104%.

For `CC1(C)COB(OCC(C)(C)COB2OCC(C)(C)CO2)OC1`, the growth was 101%. In the case of `Cc1cc(C)cc(Nc2cc(C)nc3nc(C(F)(F)F)nn23)c1`, the growth was 15.4%. The figure for `Cn1c(=O)c(S(=O)(=O)c2ccccc2)cc2ccc3c(cnn3-c3ccc(Cl)cc3)c21` is 90.2%. Consider `Cc1cc(C)cc(NCCC#N)c1`, for which the growth was 84.9%. On to `CN1CCN(CC(=O)N2c3cccc4cccc(c34)N(C(=O)CN3CCN(C)CC3)C2c2cn(-c3ccccc3)nc2-c2cccc([N+](=O)[O-])c2)CC1`, for which the growth was -60% (active).

On to `COc1cccc(C2C(C#N)=C(N)Oc3c2ccc2ccccc32)c1` (stereo not given), for which the growth was -30.3% (active). For the compound `COc1ccc(/C=C2\COc3ccc(O)c(O)c3C2=O)c(OC)c1`, the growth was -13.2% (active). Regarding `O=C1CCC(C(=O)NN(c2ccccc2)c2ccccc2)N1` (stereo not given), the growth is -18.8% (active). For `Oc1ccccc1/C=N/c1ccccn1`, the growth was 102%. Take `CC1SC(c2ccccc2O)N(NC(=O)CCC(=O)c2nc3ncccc3[nH]2)C1=O` (stereo not given): the growth was 101%.

As for `Cc1cc2c(C#N)n3c(c2cc1C)C(=O)C(c1ccccc1)Oc1ccccc1-3` (stereo not given), the growth is 36.3%.

Regarding `COc1cc(Nc2nc(NCCN)nc3cc[nH]c(=O)c23)cc(OC)c1`, the growth was 71.8%.

On to `c1ccc(CCn2cccc2)nc1`, for which the growth is 1.63% (active). The figure for `Oc1[nH]c2ccccc2c1/C=c1/ccc2c(c1)N=C(c1ccc(C(F)(F)F)cc1)N=2` is 74.3%; for `CN1CCN(c2ccc(Nc3c4ccccc4nc4ccccc34)cc2)CC1` it is 119%; for `O=C1c2cccnc2C(=O)c2c1c(C(=O)OCCc1ccccn1)c1ccccn21` it is -19.5% (active). The figure for `CC(C)(C)OC(=O)N1C/C(=C\c2cccs2)C(=O)/C(=C/c2cccs2)C1` is 96.7%. Take `O=C(O)c1occ(Cl)c1Cl`: the growth is 75.3%. Turning to `CN(C)CCS(=O)(=O)Nc1cc(-c2ccc3ncc(C#N)c(Nc4ccc(F)c(Cl)c4)c3c2)cnc1Cl`, the growth is -28.4% (active). The figure for `O=S(=O)(CCN1CCOCC1)Nc1cc(-c2ccc3ncnc(Nc4ccc(F)c(Cl)c4)c3c2)cnc1Cl` is 27.3%; for `COc1ccc(C/C(C)=C(/c2ccc(OCCN(C)C)cc2)c2ccc(OC(=O)NCc3ccccc3)cc2)cc1` it is 45.1%; for `COc1cccc(Nc2nccc(Nc3ccc4[nH]ncc4c3)n2)c1` it is -62.3% (active). In the case of `COc1ccc(/C(C)=C(\c2ccc(Cl)cc2)c2ccc(OCCN(C)C)cc2)cc1F`, the growth is 58.2%. Then `Cc1cc(N2CCN(CC(=O)Nc3ccc4c(ccn4Cc4ccccc4)c3)CC2)nc(N2CCOCC2)n1`, with 87.3%. For the compound `COCCn1cc(-c2csc(-c3cn(C)c4ccc(Br)cc34)n2)c2cccnc21`, the growth is 51.3%. Consider `O=C(CN1C(=O)S/C(=C\C(Cl)=C\c2ccccc2)C1=O)NCCCn1ccnc1`, for which the growth is -4.78% (active). Regarding `NS(=O)(=O)Oc1ccc(-c2sc3cc(O)ccc3c2C(=O)c2ccc(OCCN3CCCCC3)cc2)cc1`, the growth is 47.7%.

With `COc1ccc2c(c1)OC13Oc4cc(OC)ccc4C=C1CCCCC3=C2`, the growth is 104%. For `CCN1CCN(c2ccc(NC(=O)Nc3nc4ccc(-c5ccccc5OC)cc4s3)cc2)CC1`, the growth was -74.1% (active). On to `CCCCNC(=O)C(=O)NCCCC`, for which the growth is 113%. Take `N#CC1=C(N)Oc2c(ccc3ccccc23)C1c1ccccc1` (stereo not given): the growth was -22.3% (active).

Turning to `O=C1c2ccccc2C(=O)c2c(NCCN=Cc3ccccc3O)cccc21`, the growth was 44%. `COC(=O)CCC1=C(CC(=O)OC)C(C)=N/C1=C\c1[nH]c(-c2ccc[nH]2)cc1OC`: the growth was 44.2%. `CC(=O)NCNC(C)=O`: the growth was 113%.

`C/C(=N/N=C(N)N)c1ccc(Cl)cc1`: the growth is 171%. Then `O=C1c2ccccc2C(=O)c2c1oc1oc3c(c(=O)c21)c(=O)n(-c1ccccc1)c1ccccc31`, with 7.05% (active); and `O=C(NC1CCCCC1)c1ccc(Cl)cc1`, with 92.8%; and `O=C(O)c1cccc([N+](=O)[O-])c1O`, with 78.2%.

On to `O=C(Nc1ccncc1)C(=O)c1cn(S(=O)(=O)c2cc(Cl)cc(Cl)c2)c2ccccc12`, for which the growth is 58.9%.
